Drawing on PubChem BioAssay (EPA / NIEHS), this text covers outcome and AC50 for 16 molecules.

SMILES strings stand for the structures. Records with an inconclusive call do not appear. Active and inactive are the calls of the source. How the source made its calls: active means hit-call score of the fitted dose curve at least 0.9, where 1 is the maximum; inconclusive means response in the unintended direction; inactive means score below 0.9.

Read-out in the assay: ABC Transporter (ABCB11), ABCB11 (gene 8647)
The assay can be described thus: CLD_ABCB11_48hr: CellzDirect (CLD) Gene Expression Assay for ABC Transporter (ABCB11) at 48 hours (AID 2283697). The procedure: CLD_48hr is a cell-based, multiplexed-readout assay that uses hepatocyte, a human liver primary cell, with measurements taken at 48 hours after chemical dosing in a 96-well plate.CLD_ABCB11_48hr is one of 16 assay component(s) measured or calculated from the CLD_48hr assay. It is designed to make measurements of mRNA induction, a form of inducible reporter, as detected with chemiluminescence signals by Quantitative Nuclease Protection Assay (qNPA) technology.Data from the assay component CLD_ABCB11_48hr was analyzed at the endpoint, CLD_ABCB11_48hr, in the positive analysis fitting direction relative to DMSO as the negative control and baseline of activity. Using a type of inducible reporter, gain-of-signal activity can be used to understand changes in the reporter gene as they relate to the gene ABCB11. Furthermore, this assay endpoint can be referred to as a primary readout. To generalize the intended target to other relatable targets, this assay endpoint is annotated to the transporter intended target family, where subfamily is ABC transporter.
Human hepatocyte cultures were treated daily for two consecutive days with fresh dosing solutions containing appropriate concentrations of the 320 ToxCast chemicals (chemical identities were blinded to CellzDirect and other ToxCast collaborators), vehicle control (0.2% DMSO), and positive control inducers as summarized in Table 1. Due to the large number of treatment groups and chemicals examined, the ToxCast chemicals were divided into two groups (spanning two independent cultures of hepatocytes from separate donor preparations (Hu778: ToxCast plates 1 and 2; Hu776: ToxCast plates 3 and 4). Each preparation of human hepatocyte cultures was treated with respective vehicle control, medium only control, set of six positive controls/reference chemicals for the five hepatic receptor pathways, and a subset of eight of the ToxCast chemicals (indoxacarb, pyrithiobac-sodium, norflurazon, cyhalofop-butyl, methomyl, thiram, acetochlor, and propiconazole). These replicate data, coupled with internal replicates designed within the blinded ToxCast chemical library, provided additional data to evaluate interindividual differences between hepatocyte preparations and their potential impact on chemical profiles.Cell morphology and integrity were evaluated using phase-contrast microscopy as an indicator of hepatocyte cell health (Tyson & Green, 1987). Cultures for each treatment group (i.e., media, vehicle [0.2% DMSO], positive control inducers [multiple concentrations], and the ToxCast chemicals [multiple concentrations]) were observed and cell morphology was assessed relative to vehicle control cultures at each harvest time point (0, 6, 24, or 48 h). […] Images were evaluated at the conclusion of the study to assess changes in cell integrity and account for the effects of chemical exposure on uncharacteristic changes in concentration-dependent gene expression profiles. The results from these determinations of apparent cytotoxicity were annotated (yes/no) alongside the corresponding qNPA data for reference.At the conclusion of each treatment period, hepatocyte cultures (96-well) were washed with 1 volume of HBSS, lysed by addition of 25 ul ArrayPlate lysis buffer (HTG, Tucson, AZ), and 70 ul/well of Denaturation Oil, denatured by incubation at 95C for 10 min, and frozen at approximately -70C until analysis by nuclease protection assay (qNPA) (Roberts et al., 2007). For qNPA analysis, cell lysates were thawed at 50C for approximately 30 min, qNPA probes were added, and samples were incubated at 95C for 10 min to begin the detection process by denaturing the target RNA, dissociating the duplexes and secondary structure hybridization. At the conclusion of the hybridization period, S1 nuclease reagent was added to each sample to digest all nonprotected nucleotides at 50C for 60-90 min. […]
Regarding `CCOC(=O)C(C)Oc1ccc(Oc2cnc3cc(Cl)ccc3n2)cc1` (stereo unspecified), the outcome was inactive.
Turning to `CCNc1nc(N)nc(Cl)n1`, the result was inactive.
For the molecule `CCCCC(CC)COC(=O)c1ccccc1C(=O)O` (stereo unspecified), the call was inactive.
Consider `C#CCOC(=O)[C@@H](C)Oc1ccc(Oc2ncc(Cl)cc2F)cc1`, for which the result was inactive.
As to `CCCCCOC(=O)COc1cc(N2C(=O)C3=C(CCCC3)C2=O)c(F)cc1Cl`, the molecule was classed as inactive.
Turning to `COCCO`, the molecule was classed as inactive.
For the molecule `CCCN(CCC)C(=O)SCC`, the molecule was classed as inactive.
As for `CC1(C)C(C=C(Cl)Cl)C1C(=O)OCc1cccc(Oc2ccccc2)c1` (stereo unspecified), the call was inactive.
Regarding `CCCOC(=O)c1ccc(C(=O)OCCC)nc1`, the molecule was classed as inactive.
Turning to `N#CSCSc1nc2ccccc2s1`, the AC50 is 34.1 µM (active).
For `COC(=O)c1c(Cl)nn(C)c1S(=O)(=O)NC(=O)Nc1nc(OC)cc(OC)n1`, the molecule was called inactive.
Same read-out and setting: then `CCC(C)OC(=O)N1CCCCC1CCO` (stereo unspecified), with “inactive”; and `OB(O)O`, with “inactive”; and `c1ccc(Nc2ccccc2)cc1`, with “inactive”.
Regarding `CCOC(=O)[C@H](C)Oc1ccc(Oc2nc3ccc(Cl)cc3o2)cc1`, the molecule was called inactive.
On the same count and under the same terms, then `O=C(Nc1ccc([N+](=O)[O-])cc1Cl)c1cc(Cl)ccc1O`, with “inactive”.

A word on the AC50: it is the concentration at which the activity in the assay is half-maximal.
